Results on one compound are retold here after ChEMBL document CHEMBL1961873, “Compounds: GSK PKIS; Assays: Nanosyn kinase panel” (2012).

For assay [1], the target named is Sphingosine kinase 1 (Homo sapiens) (UniProt Q9NYA1). The note with it: at 1 µM.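 Note: mean SPHK1 inhibition value reported from the GSK PKIS kinase panel screen.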
Assay [2] has as its target T1, Sphingosine kinase 2 (Homo sapiens) (UniProt Q9NRA0).
T1 sequence (whole entry): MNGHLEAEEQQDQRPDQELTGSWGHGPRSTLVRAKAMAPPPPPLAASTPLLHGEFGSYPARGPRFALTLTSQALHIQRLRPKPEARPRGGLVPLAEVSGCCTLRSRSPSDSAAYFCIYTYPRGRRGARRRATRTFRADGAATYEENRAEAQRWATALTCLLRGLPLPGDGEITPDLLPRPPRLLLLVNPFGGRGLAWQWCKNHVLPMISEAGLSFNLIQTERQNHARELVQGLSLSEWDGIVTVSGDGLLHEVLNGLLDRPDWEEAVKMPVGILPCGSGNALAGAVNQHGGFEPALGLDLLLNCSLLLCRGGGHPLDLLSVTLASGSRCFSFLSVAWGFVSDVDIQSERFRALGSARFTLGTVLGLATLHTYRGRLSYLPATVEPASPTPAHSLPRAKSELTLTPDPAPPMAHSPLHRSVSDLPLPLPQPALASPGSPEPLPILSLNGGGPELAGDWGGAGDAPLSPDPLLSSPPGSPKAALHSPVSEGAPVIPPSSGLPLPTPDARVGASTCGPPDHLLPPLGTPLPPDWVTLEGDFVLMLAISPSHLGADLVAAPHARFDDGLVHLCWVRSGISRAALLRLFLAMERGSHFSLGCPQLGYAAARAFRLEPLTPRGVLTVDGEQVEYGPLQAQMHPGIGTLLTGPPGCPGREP
The note with it: at 0.1 µM.

Assay [3] deals with T1, Sphingosine kinase 2 (Homo sapiens). The note with it: at 1 µM.
The target in assay [4] is Casein kinase II subunit alpha (Homo sapiens) (UniProt P68400). Conditions: at 0.1 µM.
Sequence of Casein kinase II subunit alpha (Homo sapiens) (P68400 whole entry, looked up): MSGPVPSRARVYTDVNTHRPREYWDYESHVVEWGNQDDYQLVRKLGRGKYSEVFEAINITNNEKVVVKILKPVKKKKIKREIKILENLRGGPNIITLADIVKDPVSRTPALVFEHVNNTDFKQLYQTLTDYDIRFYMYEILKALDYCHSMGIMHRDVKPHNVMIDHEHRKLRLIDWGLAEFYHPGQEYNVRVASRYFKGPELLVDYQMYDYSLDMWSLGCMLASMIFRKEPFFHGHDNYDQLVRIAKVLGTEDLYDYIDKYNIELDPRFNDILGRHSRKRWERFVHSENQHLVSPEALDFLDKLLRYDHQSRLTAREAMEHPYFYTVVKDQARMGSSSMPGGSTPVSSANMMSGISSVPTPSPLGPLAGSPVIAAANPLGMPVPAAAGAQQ
The target is the same in assay [5]. The note with it: at 1 µM.
In assay [6] the target is T2, Inhibitor of nuclear factor kappa-B kinase subunit alpha (Homo sapiens) (UniProt O15111).
T2 sequence (whole entry): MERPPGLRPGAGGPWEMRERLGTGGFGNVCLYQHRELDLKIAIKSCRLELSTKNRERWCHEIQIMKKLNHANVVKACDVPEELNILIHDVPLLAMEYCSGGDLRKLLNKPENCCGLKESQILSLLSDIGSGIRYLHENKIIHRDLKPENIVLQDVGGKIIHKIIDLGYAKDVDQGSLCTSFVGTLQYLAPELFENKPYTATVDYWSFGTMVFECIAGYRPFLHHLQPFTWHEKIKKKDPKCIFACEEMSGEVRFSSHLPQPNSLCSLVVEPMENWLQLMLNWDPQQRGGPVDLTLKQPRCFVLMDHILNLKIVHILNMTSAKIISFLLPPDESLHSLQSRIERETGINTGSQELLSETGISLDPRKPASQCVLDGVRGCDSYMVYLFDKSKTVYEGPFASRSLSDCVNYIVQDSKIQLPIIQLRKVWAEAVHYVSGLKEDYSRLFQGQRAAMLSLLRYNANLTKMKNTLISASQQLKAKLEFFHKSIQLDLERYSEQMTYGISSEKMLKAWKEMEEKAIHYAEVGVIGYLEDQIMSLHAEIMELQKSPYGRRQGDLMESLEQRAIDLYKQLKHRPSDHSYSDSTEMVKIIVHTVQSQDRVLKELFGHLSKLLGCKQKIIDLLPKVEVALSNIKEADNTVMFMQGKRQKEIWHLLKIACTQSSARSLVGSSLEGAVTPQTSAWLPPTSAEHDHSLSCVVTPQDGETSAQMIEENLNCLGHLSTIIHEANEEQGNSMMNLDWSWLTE
Conditions: at 0.1 µM.

Assay [7] has as its target T2, Inhibitor of nuclear factor kappa-B kinase subunit alpha (Homo sapiens). The note with it: at 1 µM.
Assay [8] has as its target T3, Inhibitor of nuclear factor kappa-B kinase subunit beta (Homo sapiens) (UniProt O14920).
T3 sequence (whole entry): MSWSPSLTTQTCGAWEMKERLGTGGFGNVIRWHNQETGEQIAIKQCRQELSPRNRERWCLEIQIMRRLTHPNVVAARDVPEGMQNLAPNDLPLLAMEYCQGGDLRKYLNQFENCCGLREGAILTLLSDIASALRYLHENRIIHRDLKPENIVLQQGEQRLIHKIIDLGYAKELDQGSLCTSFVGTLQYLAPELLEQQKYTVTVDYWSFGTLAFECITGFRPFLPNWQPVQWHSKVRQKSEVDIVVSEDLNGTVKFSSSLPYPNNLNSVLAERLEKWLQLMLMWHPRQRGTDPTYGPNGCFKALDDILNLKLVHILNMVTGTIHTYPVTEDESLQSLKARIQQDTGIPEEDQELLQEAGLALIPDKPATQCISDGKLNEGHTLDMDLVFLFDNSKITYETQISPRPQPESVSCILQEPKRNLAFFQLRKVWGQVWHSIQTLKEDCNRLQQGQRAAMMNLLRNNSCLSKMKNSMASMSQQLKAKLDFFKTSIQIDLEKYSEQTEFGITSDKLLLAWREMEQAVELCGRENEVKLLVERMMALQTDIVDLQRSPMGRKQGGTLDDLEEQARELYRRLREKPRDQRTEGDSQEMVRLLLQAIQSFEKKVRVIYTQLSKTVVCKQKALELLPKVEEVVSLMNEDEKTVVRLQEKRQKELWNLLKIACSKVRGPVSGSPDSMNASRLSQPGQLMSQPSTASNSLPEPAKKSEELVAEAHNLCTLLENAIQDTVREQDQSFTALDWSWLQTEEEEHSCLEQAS
The note with it: at 0.1 µM.

In assay [9] the target is T3, Inhibitor of nuclear factor kappa-B kinase subunit beta (Homo sapiens). Conditions: at 1 µM.
The target of assay [10] is T4, Inhibitor of nuclear factor kappa-B kinase subunit epsilon (Homo sapiens) (UniProt Q14164).
T4 sequence (whole entry): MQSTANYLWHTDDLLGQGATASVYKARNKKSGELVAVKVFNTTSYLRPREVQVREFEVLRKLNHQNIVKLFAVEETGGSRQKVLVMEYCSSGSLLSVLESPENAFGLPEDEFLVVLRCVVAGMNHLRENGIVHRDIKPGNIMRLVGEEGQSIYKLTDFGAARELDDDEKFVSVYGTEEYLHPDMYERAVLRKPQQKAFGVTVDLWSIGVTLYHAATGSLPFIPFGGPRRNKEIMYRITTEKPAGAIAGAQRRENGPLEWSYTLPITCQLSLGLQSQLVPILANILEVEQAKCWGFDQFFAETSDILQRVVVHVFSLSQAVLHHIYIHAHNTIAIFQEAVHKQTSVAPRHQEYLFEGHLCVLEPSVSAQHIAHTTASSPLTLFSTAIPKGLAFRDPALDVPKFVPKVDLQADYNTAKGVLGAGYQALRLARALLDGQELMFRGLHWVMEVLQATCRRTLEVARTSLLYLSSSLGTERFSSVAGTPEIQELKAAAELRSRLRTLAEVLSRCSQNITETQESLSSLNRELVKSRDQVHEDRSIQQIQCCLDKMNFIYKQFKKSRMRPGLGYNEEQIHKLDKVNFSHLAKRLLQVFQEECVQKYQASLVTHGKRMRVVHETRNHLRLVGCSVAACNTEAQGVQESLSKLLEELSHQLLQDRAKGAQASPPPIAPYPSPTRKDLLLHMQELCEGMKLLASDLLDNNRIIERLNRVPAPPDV
Conditions: at 0.1 µM.

The target of assay [11] is T4, Inhibitor of nuclear factor kappa-B kinase subunit epsilon (Homo sapiens). The note with it: at 1 µM.
For assay [12], the target named is T5, Serine/threonine-protein kinase Nek1 (Homo sapiens) (UniProt Q96PY6).
T5 sequence (whole entry): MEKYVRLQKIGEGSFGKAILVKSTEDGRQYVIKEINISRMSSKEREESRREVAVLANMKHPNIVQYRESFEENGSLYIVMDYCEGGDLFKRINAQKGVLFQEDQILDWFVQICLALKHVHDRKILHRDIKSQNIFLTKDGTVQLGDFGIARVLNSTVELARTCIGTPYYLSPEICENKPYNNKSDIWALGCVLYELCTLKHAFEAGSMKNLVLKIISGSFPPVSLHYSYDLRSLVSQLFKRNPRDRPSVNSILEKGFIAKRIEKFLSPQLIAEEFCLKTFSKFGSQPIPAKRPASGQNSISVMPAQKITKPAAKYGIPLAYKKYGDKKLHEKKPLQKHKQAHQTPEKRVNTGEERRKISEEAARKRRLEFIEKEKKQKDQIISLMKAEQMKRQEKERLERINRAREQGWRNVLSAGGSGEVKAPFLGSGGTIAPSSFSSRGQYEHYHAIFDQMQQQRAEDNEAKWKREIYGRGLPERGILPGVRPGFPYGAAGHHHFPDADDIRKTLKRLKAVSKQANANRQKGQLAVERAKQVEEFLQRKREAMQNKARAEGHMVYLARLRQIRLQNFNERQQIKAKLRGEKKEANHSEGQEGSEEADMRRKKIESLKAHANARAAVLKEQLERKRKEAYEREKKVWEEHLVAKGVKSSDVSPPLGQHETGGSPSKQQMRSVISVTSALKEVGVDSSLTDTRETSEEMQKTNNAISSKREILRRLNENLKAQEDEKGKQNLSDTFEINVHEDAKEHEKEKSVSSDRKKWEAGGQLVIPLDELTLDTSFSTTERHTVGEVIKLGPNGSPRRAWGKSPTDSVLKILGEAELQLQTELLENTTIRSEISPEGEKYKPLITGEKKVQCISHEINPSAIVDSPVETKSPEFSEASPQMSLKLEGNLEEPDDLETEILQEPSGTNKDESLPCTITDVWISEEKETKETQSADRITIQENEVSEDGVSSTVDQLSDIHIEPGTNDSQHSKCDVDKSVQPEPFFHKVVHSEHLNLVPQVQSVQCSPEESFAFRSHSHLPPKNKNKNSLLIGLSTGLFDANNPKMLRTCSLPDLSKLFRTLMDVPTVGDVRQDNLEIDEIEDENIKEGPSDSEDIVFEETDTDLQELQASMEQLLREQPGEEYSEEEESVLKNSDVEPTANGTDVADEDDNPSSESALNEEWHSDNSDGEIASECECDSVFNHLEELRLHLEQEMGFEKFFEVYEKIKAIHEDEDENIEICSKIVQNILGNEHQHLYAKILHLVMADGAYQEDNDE
Conditions: at 0.1 µM.

Assay [13] has as its target T5, Serine/threonine-protein kinase Nek1 (Homo sapiens). Conditions: at 1 µM.
Assay [14] addresses T6, Serine/threonine-protein kinase Nek2 (Homo sapiens) (UniProt P51955).
T6 sequence (whole entry): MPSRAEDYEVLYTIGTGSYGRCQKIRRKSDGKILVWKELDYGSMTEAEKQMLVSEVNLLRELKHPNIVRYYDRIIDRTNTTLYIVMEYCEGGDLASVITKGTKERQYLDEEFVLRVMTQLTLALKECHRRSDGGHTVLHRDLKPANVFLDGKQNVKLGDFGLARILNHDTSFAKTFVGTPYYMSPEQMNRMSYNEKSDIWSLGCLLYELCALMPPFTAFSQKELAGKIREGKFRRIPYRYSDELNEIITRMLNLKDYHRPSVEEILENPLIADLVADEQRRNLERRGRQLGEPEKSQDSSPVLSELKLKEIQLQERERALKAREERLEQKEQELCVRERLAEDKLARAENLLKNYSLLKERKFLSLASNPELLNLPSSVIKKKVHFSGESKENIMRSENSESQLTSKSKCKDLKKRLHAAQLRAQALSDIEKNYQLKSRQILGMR
The note with it: at 0.1 µM.

Assay [15] concerns the target T6, Serine/threonine-protein kinase Nek2 (Homo sapiens). The note with it: at 1 µM.
In assay [16] the target is Serine/threonine-protein kinase Nek6 (Homo sapiens) (UniProt Q9HC98). Conditions: at 0.1 µM.
Sequence of Serine/threonine-protein kinase Nek6 (Homo sapiens) (Q9HC98 whole entry): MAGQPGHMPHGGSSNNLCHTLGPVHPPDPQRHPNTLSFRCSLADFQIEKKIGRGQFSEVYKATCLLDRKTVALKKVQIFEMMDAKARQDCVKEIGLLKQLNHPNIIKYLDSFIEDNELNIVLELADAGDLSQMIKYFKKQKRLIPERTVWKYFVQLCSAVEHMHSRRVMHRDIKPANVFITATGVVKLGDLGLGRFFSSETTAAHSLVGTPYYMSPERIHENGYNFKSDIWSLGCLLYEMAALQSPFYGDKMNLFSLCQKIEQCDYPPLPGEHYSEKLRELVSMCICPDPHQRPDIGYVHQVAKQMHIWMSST
Assay [17] has the same target. Conditions: at 1 µM.
In assay [18] the target is Serine/threonine-protein kinase Nek7 (Homo sapiens) (UniProt Q8TDX7). The note with it: at 0.1 µM.
Sequence of Serine/threonine-protein kinase Nek7 (Homo sapiens) (Q8TDX7 whole entry, looked up): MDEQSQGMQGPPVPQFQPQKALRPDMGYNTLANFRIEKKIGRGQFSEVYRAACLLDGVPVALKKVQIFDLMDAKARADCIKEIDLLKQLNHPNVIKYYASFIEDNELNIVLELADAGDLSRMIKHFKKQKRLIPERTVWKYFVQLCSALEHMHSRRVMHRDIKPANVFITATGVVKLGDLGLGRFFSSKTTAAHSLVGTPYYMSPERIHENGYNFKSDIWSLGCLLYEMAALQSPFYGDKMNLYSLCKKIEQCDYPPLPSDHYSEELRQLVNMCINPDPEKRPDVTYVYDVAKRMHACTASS
For assay [19] the target is unchanged. Conditions: at 1 µM.
In assay [20] the target is T7, Serine/threonine-protein kinase Nek9 (Homo sapiens) (UniProt Q8TD19).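 Note: reported value is the mean percent inhibition of NEK9.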
T7 sequence (whole entry): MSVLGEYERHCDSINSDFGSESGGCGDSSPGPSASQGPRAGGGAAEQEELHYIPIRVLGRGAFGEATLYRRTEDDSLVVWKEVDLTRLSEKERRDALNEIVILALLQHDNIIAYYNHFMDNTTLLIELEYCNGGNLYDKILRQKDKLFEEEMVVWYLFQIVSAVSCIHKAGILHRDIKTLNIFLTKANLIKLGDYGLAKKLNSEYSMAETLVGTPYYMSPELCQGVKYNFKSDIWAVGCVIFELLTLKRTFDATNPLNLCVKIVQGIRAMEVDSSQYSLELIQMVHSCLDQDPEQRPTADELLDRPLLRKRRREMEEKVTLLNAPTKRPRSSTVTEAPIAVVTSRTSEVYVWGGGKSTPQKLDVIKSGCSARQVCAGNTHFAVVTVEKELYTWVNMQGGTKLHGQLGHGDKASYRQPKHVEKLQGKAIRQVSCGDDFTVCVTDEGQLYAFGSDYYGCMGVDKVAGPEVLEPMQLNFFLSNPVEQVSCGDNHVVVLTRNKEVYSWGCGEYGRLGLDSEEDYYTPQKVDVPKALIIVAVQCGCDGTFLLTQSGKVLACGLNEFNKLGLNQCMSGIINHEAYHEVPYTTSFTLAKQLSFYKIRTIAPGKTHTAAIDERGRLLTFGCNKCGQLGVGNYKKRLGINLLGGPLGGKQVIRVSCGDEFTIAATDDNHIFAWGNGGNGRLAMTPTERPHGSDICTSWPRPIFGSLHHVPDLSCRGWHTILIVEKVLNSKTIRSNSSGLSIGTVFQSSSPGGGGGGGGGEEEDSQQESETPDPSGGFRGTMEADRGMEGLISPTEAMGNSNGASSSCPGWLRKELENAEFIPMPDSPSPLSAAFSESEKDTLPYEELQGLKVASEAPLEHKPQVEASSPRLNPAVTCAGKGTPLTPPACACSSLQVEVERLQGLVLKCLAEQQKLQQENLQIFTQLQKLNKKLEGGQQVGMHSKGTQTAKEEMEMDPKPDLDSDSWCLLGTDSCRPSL
The note with it: at 0.1 µM.

Sequence of Sphingosine kinase 1 (Homo sapiens) (Q9NYA1 whole entry): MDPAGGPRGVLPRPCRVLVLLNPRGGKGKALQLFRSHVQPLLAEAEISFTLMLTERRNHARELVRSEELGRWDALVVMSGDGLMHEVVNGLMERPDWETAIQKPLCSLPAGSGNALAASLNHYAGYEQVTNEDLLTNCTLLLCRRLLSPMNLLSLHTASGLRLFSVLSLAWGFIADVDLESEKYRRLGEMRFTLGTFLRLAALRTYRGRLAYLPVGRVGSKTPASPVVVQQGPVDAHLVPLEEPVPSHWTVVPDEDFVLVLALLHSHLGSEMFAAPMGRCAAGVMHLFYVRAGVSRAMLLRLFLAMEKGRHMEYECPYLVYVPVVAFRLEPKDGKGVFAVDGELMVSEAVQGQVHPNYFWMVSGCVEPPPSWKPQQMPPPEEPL

For `COc1cc(N2CCN(C(C)C)CC2)ccc1Nc1nc(Nc2cccc3ncccc23)c2cc[nH]c2n1`, the inhibition in assay [1] is -2%; in [2], 0%; in [3], -0.78%; in assay [4], 1.04%; in assay [5], 1.8%; in assay [6] it was 4.1%. Moreover, the inhibition in assay [7] was -3.72%; in assay [8], 1.05%; in [9], -2.01%; in assay [10], -1.3%; in assay [11] it was 0.88%; in assay [12] it was -0.11%. For the same compound, the inhibition is 0.84% in assay [13]; -0.73% in [14]; -0.48% in assay [15]; -0.86% in [16]; -2.27% in assay [17]; 1.54% in [18]. Further, the results for the inhibition in [19] and in assay [20] were -0.41% and 4.56%, respectively.

Usually inhibition stands for the relative decrease from the control value, in per cent.
